Inconclusive results are not listed. Activity calls are given as the source filed them. Calls follow the shape of the dose curve; as a rule, active = well fitted curve in the direction sought with a large enough effect; inconclusive = small, poorly fitted or top-dose-only effect, or another doubt; inactive = no such curve, though single readings can be large; an effect the other way counts as inactive or inconclusive.
Columns and labels:
[1] = qHTS of pediatric cancer cell lines to identify multiple opportunities for drug repurposing: Primary screen for TC32 cells (AID 1347089); also: % is scaled to controls: 0 for no effect and ±100 for the full control effect; nearly all actives have a fitted effect of over 60% in size
Outline: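 In the primary qHTS, MIPE compounds were tested at 11 concentrations (0.78 nM to 46 µM) and NPC compounds at 8 (0.59 nM to 46 µM) on TC32 cells for 48 h. CellTiter-Glo luminescence gave viability.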

[2] = qHTS of pediatric cancer cell lines to identify multiple opportunities for drug repurposing: Primary screen for DAOY cells (AID 1347090);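 also: series mostly up to about 46 µM; plate controls were DMSO for no effect and bortezomib for full effect; nearly all actives have a fitted effect of over 55% in size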
Outline: (§1)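 Eight- or eleven-point concentration series, 48 h treatment at 37 degrees C in growth media; readout CellTiter-Glo luminescence. Potency and efficacy were taken from the concentration-response curves.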

[3] = qHTS of pediatric cancer cell lines to identify multiple opportunities for drug repurposing: Primary screen for SJ-GBM2 cells (AID 1347091);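 also: plate controls were DMSO neutral control for no effect and bortezomib for full effect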
Outline: as §1

[4] = qHTS of pediatric cancer cell lines to identify multiple opportunities for drug repurposing: Primary screen for A673 cells (AID 1347092); also: nearly all actives have a fitted effect of over 45% in size; also: potency is read from the fitted curve at half-maximal effect; as to activity change, negative = cytotoxic: % is scaled to controls: 0 for no effect and ±100 for the full control effect
Outline: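 48 h compound exposure, A673, 500-1,000 cells/well, 37 degrees C/5% CO2. MIPE: 11-point, 0.78 nM-46 µM; NPC: 8-point, 0.59 nM-46 µM (final). Readout CellTiter-Glo luminescence after 15 min RT.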

[5] = qHTS of pediatric cancer cell lines to identify multiple opportunities for drug repurposing: Primary screen for SK-N-MC cells (AID 1347093); also: potency is read from the fitted curve at half-maximal effect;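 as to activity change, negative = cytotoxic: series mostly up to about 46 µM; plate controls were DMSO neutral control for no effect and bortezomib for full effect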
Outline: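 Metabolically active cells were quantified by ATP-dependent luminescence (CellTiter-Glo, 15 min at room temperature) following 48 h treatment. Cells had been plated at 500-1,000 per well and settled for 5 h beforehand.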

[6] = qHTS of pediatric cancer cell lines to identify multiple opportunities for drug repurposing: Primary screen for BT-37 cells (AID 1347094);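 also: series mostly up to about 57 µM; plate controls were DMSO for no effect and bortezomib for full effect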
Outline: (§2)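 ATP-based luminescence (CellTiter-Glo) quantifies viability after a 48-hour exposure. Compounds are dosed across 8 or 11 final concentrations; DMSO and 2.3 µM bortezomib serve as controls.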

[7] = qHTS of pediatric cancer cell lines to identify multiple opportunities for drug repurposing: Primary screen for NB-EBc1 cells (AID 1347095);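 also: plate controls were DMSO neutral control for no effect and bortezomib for full effect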
Outline: as §2

[8] = qHTS of pediatric cancer cell lines to identify multiple opportunities for drug repurposing: Primary screen for U-2 OS cells (AID 1347096);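 also: plate controls were DMSO wells for no effect and bortezomib positive control wells for full effect; nearly all actives have a fitted effect of over 50% in size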
Outline: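 Cells (500-1,000/well) in growth media were settled 5 h at 37 degrees C, then given compounds for 48 h. Viability was read as CellTiter-Glo luminescence. Primary runs used MIPE at 11 points (0.78 nM-46 µM) and NPC at 8 points (0.59 nM-46 µM); follow-ups used 11 points.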

O=c1cc[nH]c(=S)[nH]1
inactive: Potency [1] | Potency [2] | Potency [3] | Potency [6] | Potency [7] | Potency [8]
active: Potency [4] 0.001 µM | Potency [5] 2.66 µM

CC(C)(C)C(=O)NCCCC(=O)O
inactive: Potency [1] | Potency [2] | Potency [3] | Potency [4] | Potency [5] | Potency [6] | Potency [7] | Potency [8]

O=C(O)c1ccccc1O
inactive: Potency [1] | Potency [2] | Potency [3] | Potency [4] | Potency [5] | Potency [6] | Potency [7] | Potency [8]

NC(CSCC(=O)O)C(=O)O (centres undefined)
inactive: Potency [1] | Potency [2] | Potency [3] | Potency [4] | Potency [5] | Potency [6] | Potency [7] | Potency [8]

Nc1nc2c(ncn2CCC(CO)CO)c(=O)[nH]1
inactive: Potency [1] | Potency [2] | Potency [3] | Potency [4] | Potency [5] | Potency [6] | Potency [7] | Potency [8]

COc1cc(C)c(Cc2cnc(N)nc2N)cc1OC
active: Potency [5] 11.9 µM
inactive: Potency [1] | Potency [2] | Potency [3] | Potency [4] | Potency [6] | Potency [7] | Potency [8]

Cc1cc(CC(=O)O)n(C)c1C(=O)c1ccc(Cl)cc1
inactive: Potency [1] | Potency [2] | Potency [3] | Potency [4] | Potency [5] | Potency [6] | Potency [7] | Potency [8]

CC(COc1ccccc1)NC(C)C(O)c1ccc(O)cc1 (centres undefined)
inactive: Potency [1] | Potency [2] | Potency [3] | Potency [4] | Potency [5] | Potency [6] | Potency [7] | Potency [8]

CC12CCC(CC1)C(C)(C)O2
inactive: Potency [1] | Potency [2] | Potency [3] | Potency [4] | Potency [5] | Potency [6] | Potency [7] | Potency [8]

CC/C=C(\C(=O)N[C@@H]1C(=O)N2C(C(=O)OCOC(=O)C(C)(C)C)=C(COC(N)=O)CS[C@H]12)c1csc(N)n1
inactive: Potency [1] | Potency [2] | Potency [3] | Potency [4] | Potency [5] | Potency [6] | Potency [7] | Potency [8]

CCOC(=O)c1ccc(O)cc1
inactive: Potency [1] | Potency [2] | Potency [3] | Potency [4] | Potency [5] | Potency [6] | Potency [7] | Potency [8]

NS(=O)(=O)c1cc2c(cc1C(F)(F)F)NC(Cc1ccccc1)NS2(=O)=O (centres undefined)
inactive: Potency [1] | Potency [2] | Potency [3] | Potency [4] | Potency [5] | Potency [6] | Potency [7] | Potency [8]

N[C@@H](CSSC[C@H](N)C(=O)O)C(=O)O
inactive: activity change, negative = cytotoxic [1] 5.9% [at 0.594 µM] | activity change, negative = cytotoxic [2] 14.8% [at 0.597 µM] | activity change, negative = cytotoxic [3] 12.9% [at 0.597 µM] | activity change, negative = cytotoxic [4] -1.55% [at 0.597 µM] | activity change, negative = cytotoxic [5] -7.24% [at 0.597 µM] | activity change, negative = cytotoxic [6] 3.9% [at 0.745 µM] | activity change, negative = cytotoxic [7] -0.714% [at 0.597 µM] | activity change, negative = cytotoxic [8] 6.12% [at 0.597 µM]

CCCc1c(OCCCCc2nn[nH]n2)ccc(C(C)=O)c1O
inactive: Potency [1] | Potency [2] | Potency [3] | Potency [4] | Potency [5] | Potency [6] | Potency [7] | Potency [8]

CC[C@@]1(c2ccccc2)NC(=O)N(C)C1=O
inactive: Potency [1] | Potency [2] | Potency [3] | Potency [4] | Potency [5] | Potency [6] | Potency [7] | Potency [8]

O=c1cc[nH]c(=O)[nH]1
inactive: Potency [1] | Potency [2] | Potency [3] | Potency [4] | Potency [5] | Potency [6] | Potency [7] | Potency [8]

Nc1ccc(S(=O)(=O)NC(=O)c2ccccc2)cc1
inactive: Potency [1] | Potency [2] | Potency [3] | Potency [4] | Potency [5] | Potency [6] | Potency [7] | Potency [8]

C[C@@H]1CC[C@@]2(OC1)O[C@H]1C[C@H]3[C@@H]4CC[C@H]5C[C@@H](O)CC[C@]5(C)[C@H]4CC(=O)[C@]3(C)[C@H]1[C@@H]2C
inactive: activity change, negative = cytotoxic [1] 10.8% [at 4.81 µM] | activity change, negative = cytotoxic [2] 10.7% [at 4.84 µM] | activity change, negative = cytotoxic [3] 26.5% [at 4.84 µM] | activity change, negative = cytotoxic [4] 9.64% [at 4.84 µM] | activity change, negative = cytotoxic [5] 6.15% [at 4.84 µM] | activity change, negative = cytotoxic [7] 21.8% [at 4.84 µM] | activity change, negative = cytotoxic [8] 8.89% [at 4.84 µM]

CC(=O)Oc1c(C)c(C)c2c(c1C)CC[C@@](C)(CCC[C@H](C)CCC[C@H](C)CCCC(C)C)O2
inactive: Potency [1] | Potency [2] | Potency [3] | Potency [4] | Potency [5] | Potency [7] | Potency [8]

CC(C)(C)C(=O)C(Oc1ccc(Cl)cc1)n1ccnc1 (centres undefined)
inactive: Potency [1] | Potency [2] | Potency [3] | Potency [4] | Potency [5] | Potency [6] | Potency [7] | Potency [8]

Cc1ncc(COP(=O)(O)O)c(C=O)c1O
inactive: Potency [1] | Potency [2] | Potency [3] | Potency [4] | Potency [5] | Potency [6] | Potency [7] | Potency [8]

CCCCC(CC)COC(=O)c1ccccc1O (centres undefined)
inactive: Potency [1] | Potency [2] | Potency [3] | Potency [4] | Potency [5] | Potency [6] | Potency [7] | Potency [8]

CCOc1nc2cccc(C(=O)O)c2n1Cc1ccc(-c2ccccc2-c2nn[nH]n2)cc1
inactive: Potency [1] | Potency [2] | Potency [3] | Potency [4] | Potency [6] | Potency [7] | Potency [8]

COc1ccc2c(c1)C(=O)N(CCc1ccc(S(=O)(=O)NC(=O)NC3CCCCC3)cc1)C(=O)C2(C)C
inactive: Potency [1] | Potency [2] | Potency [3] | Potency [4] | Potency [6] | Potency [7] | Potency [8]

CCCCN(CCCC)CC(O)c1cc(Cl)cc2c1-c1ccc(Cl)cc1/C2=C/c1ccc(Cl)cc1 (centres undefined)
inactive: Potency [1] | Potency [2] | Potency [3] | Potency [5] | Potency [7] | Potency [8]

C=CCn1c(=O)n([C@@H]2O[C@H](CO)[C@@H](O)[C@H]2O)c2nc(N)[nH]c(=O)c21
inactive: Potency [1] | Potency [2] | Potency [3] | Potency [4] | Potency [5] | Potency [7] | Potency [8]

N[C@H]1C(O)O[C@H](CO)[C@@H](O)[C@@H]1O (some centres undefined)
inactive: Potency [1] | Potency [2] | Potency [3] | Potency [4] | Potency [5] | Potency [6] | Potency [7] | Potency [8]

CCC(=O)c1ccc(O)cc1
inactive: Potency [1] | Potency [2] | Potency [3] | Potency [4] | Potency [5] | Potency [6] | Potency [7] | Potency [8]

Nc1ccc(S(=O)(=O)Nc2nccs2)cc1
inactive: Potency [1] | Potency [2] | Potency [3] | Potency [4] | Potency [5] | Potency [7] | Potency [8]

CC(C)(C)NCC(O)COc1ccc(NC(=O)NC2CCCCC2)cc1 (centres undefined)
inactive: Potency [1] | Potency [2] | Potency [3] | Potency [4] | Potency [5] | Potency [6] | Potency [7] | Potency [8]

O=Cc1ccccc1C=O
inactive: Potency [1] | Potency [2] | Potency [3] | Potency [4] | Potency [5] | Potency [6] | Potency [7] | Potency [8]

O=C(O)COc1nn(Cc2ccccc2)c2ccccc12
inactive: Potency [1] | Potency [2] | Potency [3] | Potency [4] | Potency [5] | Potency [7] | Potency [8]

CCn1cc(C(=O)O)c(=O)c2cnc(N3CCNCC3)nc21
inactive: Potency [1] | Potency [2] | Potency [3] | Potency [4] | Potency [5] | Potency [7] | Potency [8]

NC(=O)NNc1ccccc1
inactive: Potency [1] | Potency [2] | Potency [3] | Potency [4] | Potency [5] | Potency [6] | Potency [7] | Potency [8]

COC(=O)[C@H]1[C@H]2C[C@@H]3c4[nH]c5cc(OC)ccc5c4CCN3C[C@H]2C[C@@H](OC(=O)COc2ccc(OC)cc2)[C@@H]1OC
inactive: Potency [1] | Potency [2] | Potency [3] | Potency [4] | Potency [6] | Potency [7] | Potency [8]

Source: PubChem BioAssay (NCATS)
